# Rows were chosen to be rich in hits. Some 11% of all compounds tested hit in one or more screens of this group.
# VP16 counter: VP16 counterscreen qHTS for inhibitors of ROR gamma transcriptional activity; AID 2546, 2010; 310,000 tested, 3.5% active; Potency, µM (series often up to 53.6 µM), for inactives: at the top dose activity, negative = inhibition, actives largely listed as inhibitors; Drosophila S2 Gal4-VP16 UAS-luciferase, luminescence, 20 h;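 note: Gal4-VP16 expression switched on by copper sulfate through the metallothionein promoter; potency is the fitted concentration of half-maximal effect; % is set by controls: 0 for no effect and ±100 for the full control effect; nearly all actives have a fitted effect of over 50% in size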
# RORgamma inh: qHTS for inhibitors of ROR gamma transcriptional activity. Nuclear receptor ROR-gamma (Mus musculus), P51450. Drosophila S2 Gal4-RORgamma UAS-luciferase reporter, 20 h. Potency, µM (doses to about 53.6 µM), without a hit: at the top dose activity change, negative = inhibition, most hits filed as inhibitors. 310,000 tested, 5.4% active; note: potency is the fitted concentration of half-maximal effect; % is set by controls: 0 for no effect and ±100 for the full control effect; nearly all actives have a fitted effect of over 60% in size
# Target sequence (P51450 whole entry, looked up, the tested form may be a part): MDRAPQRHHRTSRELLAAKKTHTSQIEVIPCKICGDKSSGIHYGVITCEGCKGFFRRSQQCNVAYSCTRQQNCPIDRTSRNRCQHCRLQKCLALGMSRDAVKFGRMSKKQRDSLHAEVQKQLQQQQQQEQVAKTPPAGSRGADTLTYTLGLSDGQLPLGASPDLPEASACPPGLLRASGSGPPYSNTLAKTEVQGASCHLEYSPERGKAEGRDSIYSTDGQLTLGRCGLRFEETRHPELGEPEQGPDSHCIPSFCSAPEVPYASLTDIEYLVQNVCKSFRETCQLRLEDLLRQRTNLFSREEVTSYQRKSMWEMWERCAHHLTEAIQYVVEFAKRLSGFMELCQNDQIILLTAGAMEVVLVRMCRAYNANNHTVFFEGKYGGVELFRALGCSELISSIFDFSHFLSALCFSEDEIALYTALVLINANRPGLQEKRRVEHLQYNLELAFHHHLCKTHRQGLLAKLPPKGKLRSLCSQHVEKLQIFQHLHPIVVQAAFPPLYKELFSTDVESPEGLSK
#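 Read-out: Photinus luciferase luminescence; inhibitors lower reporter signal. Insect Schneider cells with Gal4-ROR gamma fusion under metallothionein promoter, UAS reporter; 700 uM final copper sulfate induction, 20 hr, ambient temperature.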
# MCF10A rereplic: A quantitative high throughput screen for small molecules that induce DNA re-replication in MCF 10a normal breast cells; Potency, µM (highest dose often 46.1 µM), inactives show at the top dose activity, positive = re-replication, hits mostly activators; 350,000 tested, 2.9% active; MCF 10A DNA re-replication, Hoechst nuclear intensity, 48 h; AID 624296, 2012; note: potency is the fitted concentration of half-maximal effect; % of control where 0% means no effect; nearly all actives have a fitted effect of over 50% in size
# IL-1B inflam inh: qHTS for Inhibitors of Inflammasome Signaling: IL-1-beta AlphaLISA Primary Screen; THP-1 LPS/ATP IL-1B secretion, AlphaLISA, 16 h; stronger effect = lower value; activity change, % at 57.5 µM; 360,000 tested, 4.7% active; in the data active = activity change below about -50%; inconclusive = mostly about -30% to -49%; note: % is set by controls: 0 for no effect and ±100 for the full control effect
#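 Secreted IL-1B measured by AlphaLISA bead assay after 16 h compound exposure of THP-1 cells; compounds (final up to 57.5 uM) added 1 h before LPS (250 ng/mL) and ATP (1.25 mM) stimulation; lower signal means less secretion.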
# SW480 rereplic: A quantitative high throughput screen for small molecules that induce DNA re-replication in SW480 colon adenocarcinoma cells; SW480 DNA re-replication, Hoechst DNA content imaging, 48 h; Potency, µM (titrated, usually from 46.1 µM), for inactives: top-dose re-replication activation, hits mostly activators; 340,000 tested, 1.8% active; note: potency is the fitted concentration of half-maximal effect; % of control where 0% means no effect; nearly all actives have a fitted effect of over 55% in size
#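 250 cells/well; 23 nL cpd via pin tool; 48 hr, 37 C, 5% CO2; Hoechst 40 min; imager read of total nuclear intensity, ex 405/em 500-530 nm.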
# An asterisk follows results filed as active; u = inconclusive; x = no result shown; [ ] = another dose, or the depositor's remark. Unless noted, calls come from the whole dose curve; as a rule, active = well fitted curve in the direction sought with a large enough effect; inconclusive = small, poorly fitted or top-dose-only effect, or another doubt; inactive = no such curve, though single readings can be large; an effect the other way counts as inactive or inconclusive.
SMILES,VP16 counter,RORgamma inh,MCF10A rereplic,IL-1B inflam inh,SW480 rereplic
Cc1ccc(C)c(-c2csc(N/N=C/c3ccco3)n2)c1,-13%,16µM*,u,-17,-61%
O=[N+]([O-])c1ccc(S(=O)(=O)Nc2ccc(S(=O)(=O)N3CCCC3)cc2)cc1,7%,-1%,-1%,22,-4%
O=C(NCc1ccccc1)c1cccc2c1C(=O)c1ccc(/C=C/c3ccccc3)cc1S2(=O)=O,x,x,18µM*,13,23µM*
CCOC(=O)CNC(=O)C1CCCN(c2ncccn2)C1 (configuration not stated),-4%,-1%,17%,-7,0.26µM*
CCOc1ccc(N(CC(=O)Nc2ccccc2C(=O)N2CCCC2)S(C)(=O)=O)cc1,1%,11%,-3%,-4,3%
CCC/C=N/NC(=O)c1cccc(Br)c1,29%,u,-11%,-15,0%
CC(=O)Nc1ccc(N=Cc2c(O)ccc3ccccc23)cc1,-2%,u,3%,18,-8%
CCCCN(C=O)c1c(CC)nc2c(OCC(=O)N3CCOCC3)cccn12,x,x,x,15,x
CCCCCCCCCCCCCCCCOCC(CO)OC (configuration not stated),-16%,21%,x,x,x
CCOC(=O)N(NC(=O)C(O)(c1ccccc1)c1ccccc1)c1ccccc1,-4%,-9%,4%,-6,2.9µM*
O=C(CCNC(=O)C1CCN(S(=O)(=O)c2ccccc2)CC1)NCc1ccc(Cl)c(Cl)c1,-14%,43%,-1%,2,-5%
CCC(C)NC(=O)C1CCCN(C(=O)Nc2ccc(F)cc2)C1 (configuration not stated),1%,3%,12%,35,-13%
COc1ccc(OC)c(C=Nc2ccccc2-c2nc3ccccc3[nH]2)c1,7%,-35%,3%,-12,3%
O=C(NNc1nc2c(F)cccc2s1)c1ccc(F)cc1,-29%,u,-1%,-11,-2%
CCc1cc2c(nc1CC)CCN(CC/C(C)=N/O[C@@H]1O[C@H](COC(C)=O)[C@H](OC(C)=O)[C@H](OC(C)=O)[C@H]1OC(C)=O)C2,-11%[10 µM],20%[10 µM],x,x,x
O=C1N=c2ccccc2=C1c1sc(=S)n(-c2ccc(O)cc2)c1O,13%,-35%,3%,u,-1%
CCCNC(=O)c1ccccc1SCc1c(C)noc1C,-4%,10%,0%,19,2%
CN(C)CCCN(Cc1cc2cc3c(cc2[nH]c1=O)OCO3)C(=S)Nc1ccccc1,-1%,1%,3%,-62*,-3%
Cc1ccc(N(CC(=O)NCC(O)c2ccccc2)S(=O)(=O)c2ccc(C)cc2)cc1 (configuration not stated),0%,8%,10%,-94*,4%
COc1cccc2sc(N(CCCN(C)C)C(=O)COc3ccc(Cl)cc3)nc12,-24%,u,16%,-27,-6%
Cc1ccc(-c2nnc(SCc3nc4ccccc4[nH]3)n2Cc2ccco2)cc1,u,11µM*,-16%,-11,15%
COc1ccc(/C=C2\C(=O)ON=C2c2ccccc2)cc1OC,11µM*,13µM*,11%,-98*,7%
COc1cccc(/C=C/C(=O)c2ccc3c(c2)OCCO3)c1OC,u,11µM*,u,-99*,u
CC(C)NC(=O)NC(=O)CSc1nnc(COc2ccccc2F)n1C(C)C1CC2CCC1C2 (configuration not stated),u,u,13µM*,-52*,u
COc1ccc(C(=O)Nc2ccccc2C(=O)N/N=C/c2ccncc2)cc1OC,5.6µM*,3.5µM*,2%,-20,-83%
SMILES,VP16 counter,RORgamma inh,MCF10A rereplic,IL-1B inflam inh,SW480 rereplic
S=C(NCc1ccccn1)Nc1ccc(Br)cc1Cl,u,7.1µM*,-42%,-21,u
C=C(C)C(=O)Nc1ccc2nn(-c3ccccc3O)nc2c1,x,x,x,-9,x
CCOC(=O)NC(NC(=S)Nc1ccccc1[N+](=O)[O-])C(Cl)(Cl)Cl (configuration not stated),-12%,16%,13%,-10,1%
O=C1NC[C@H](CCCCN2C[C@H](Cc3ccccc3)N(CCc3ccc(O)cc3)C(=O)C2=O)N(CCC2CCCCC2)C1=O,x,x,x,-57*,x
C=CCNC(=S)N/N=C(\C)c1cccc(OC)c1,0.89µM*,0.79µM*,-1%,-77*,4%
CCN1CCN(CCNC(=O)c2ccc3c(c2)N(Cc2cccc(Cl)c2)C(=O)c2ccccc2S3=O)CC1 (configuration not stated),-1%,2%,3%,-55*,-1%
Cc1ccc(S(=O)(=O)N(CC(=O)Nc2ccc(C)cc2C)C(=O)N2CCN(C)CC2)cc1,x,x,-14%,-24,-55%
CC1(C(=O)Nc2cccc3c2CCCC3)CCN1C(=O)CCC1CCCC1 (configuration not stated),x,x,x,15,x
C=Cc1c(C)/c2[n-]/c1=C\c1[n-]c(c(CC)c1C)/C=c1\[n-]c3c(c1C)C(=O)C(C(=O)[O-])C=3c1[n-]c(c(C)c1CCC(=O)[O-])\C=2.[Cu].[Na+].[Na+] (configuration not stated),-15%,u,-16%,x,-19%
CN1C(=O)[C@H]2[C@@H](c3ccc(C(F)(F)F)cc3)N[C@]3(CCCN(Cc4ccc(Br)cc4)C3=O)[C@H]2C1=O,x,x,x,-19,x
FC(F)(F)c1cccc(NC(=S)Nc2cccc(NC(=S)Nc3cccc(C(F)(F)F)c3)n2)c1,u,5µM*,u,-86*,u
CCOC(=O)c1sc(NC(C)=O)cc1C,13%,3%,-2%,-20,-3%
COc1cccc(CNC(=O)CCC2CCCN(Cc3cc4ccccc4o3)C2)c1 (configuration not stated),-16%,0%,u,-60*,14%
COCC(C)NC(=O)C1CC(=O)N(CCc2ccc(F)cc2)C1 (configuration not stated),x,x,x,19,x
Cc1cc(N2CCN(C)CC2)nc2ccc(NC(=S)N3CCN(c4ccc(F)cc4)CC3)cc12,-1%[10 µM],u,u,212,u
Cc1cccc(OCC(=O)N(Cc2ccc(F)cc2)C2CCS(=O)(=O)C2)c1C (configuration not stated),4%,31%,9%,2,-6%
OC(CNCc1ccc(Cl)cc1)(c1ccccc1)c1ccc(F)cc1 (configuration not stated),11µM*,u,u,-67*,-1%
COC(=O)[C@@]1(Cc2ccccc2)[C@H]2c3cc(C(=O)N4CCCC4)[nH]c3C[C@H]2CN1C(=O)c1ccccc1,2%,-6%,x,x,x
OC(c1cccc(CN2CCCCC2)c1)c1ncc(-c2cccc(C(F)(F)F)c2)[nH]1 (configuration not stated),x,x,x,-10,x
COc1cc(/C=N/O)cc(Br)c1OC,-4%,-16%,11%,0,1%
NNc1nc(-c2ccccc2Cl)c2cc(Br)ccc2n1,u,11µM*,11%,15,-5%
Cc1ccc(CSc2ccc3nnc(-c4ccccn4)n3n2)cc1,2%,13%,0%,-10,1%

# Source: PubChem BioAssay (National Center for Advancing Translational Sciences (NCATS))
